# Results published in PubChem BioAssay AID720597 (Broad Institute, 2013).
# Potency and affinity values are given separately. Activity calls are given as the source filed them.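 How the source made its calls: active means fitted half-maximal dose no more than twice the top valid tested dose, for compounds that lower signal; inconclusive means fit invalid, or curve flat with activity between -70 and -30; inactive means potency past limit, curve flat within ±30, or signal increasing.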
# Molecular target: NAD-dependent protein deacylase sirtuin-5, mitochondrial (Homo sapiens) (UniProt Q9NXA8)
# Assay: blockers of sirtuin-5 peptide desuccinylation – biochemical, fluorescence imaging, cherry-pick, set 6, dose response (AID 720597);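 further: lower AMC signal can also come from blocking the trypsin step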
# Conditions: Purified SirT5, succinyl-peptide-AMC/trypsin fluorescence; series mostly up to 15 µM
# Chain of NAD-dependent protein deacylase sirtuin-5, mitochondrial (Homo sapiens) (Q9NXA8 whole entry, looked up): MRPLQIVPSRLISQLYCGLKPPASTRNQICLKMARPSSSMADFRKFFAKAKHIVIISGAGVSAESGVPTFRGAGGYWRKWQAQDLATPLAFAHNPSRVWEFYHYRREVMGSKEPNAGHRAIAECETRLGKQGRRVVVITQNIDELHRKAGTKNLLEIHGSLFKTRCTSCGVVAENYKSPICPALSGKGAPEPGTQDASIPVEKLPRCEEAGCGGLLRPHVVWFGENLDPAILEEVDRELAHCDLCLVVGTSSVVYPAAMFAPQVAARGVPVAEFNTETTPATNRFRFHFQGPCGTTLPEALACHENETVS
row,SMILES,outcome
1,Cc1ccc(S(=O)(=O)N(C)C[C@@H]2OCCCC[C@@H](C)Oc3ccc(NS(=O)(=O)c4ccccc4)cc3C(=O)N([C@H](C)CO)C[C@H]2C)cc1,inactive
2,C[C@@H]1CCCCO[C@H](CN(C)C(=O)Nc2ccc(C(F)(F)F)cc2)[C@H](C)CN([C@@H](C)CO)C(=O)c2cc(NS(=O)(=O)c3ccc(Cl)cc3)ccc2O1,inactive
3,CCC(=O)N(C)C[C@@H]1[C@@H](c2ccc(-c3ccccc3F)cc2)[C@H](CO)N1C(C)=O,inactive
4,CC(C)NC(=O)Nc1ccc2c(c1)C(=O)N([C@@H](C)CO)C[C@H](C)[C@H](CN(C)C(=O)NC(C)C)OCCCC[C@@H](C)O2,inactive
5,O=C(NCC[C@H]1CC[C@H](NS(=O)(=O)c2cccc(F)c2)[C@@H](CO)O1)C1CCOCC1,inactive
6,CN(C)c1ccc2c(c1)[C@@H]1C[C@@H](CC(=O)NCc3ccccc3)O[C@H](CO)[C@@H]1O2,inactive
7,COc1ccc(S(=O)(=O)N(C)C[C@@H]2Oc3cc(C#CC4CCCC4)ccc3S(=O)(=O)N([C@H](C)CO)C[C@H]2C)cc1,inactive
8,C[C@H](CO)N1C[C@H](C)[C@H](CN(C)Cc2ccc(Cl)c(Cl)c2)Oc2ccc(NC(=O)CCCCCC(=O)Nc3ccccc3N)cc2C1=O,inactive
9,COCC(=O)N1[C@H](C#N)[C@H](c2ccccc2-c2cccc(F)c2)[C@H]1CO,inactive
10,C[C@@H]1CN([C@H](C)CO)C(=O)c2cc(N(C)C)ccc2O[C@H]1CN(C)S(=O)(=O)c1ccccc1,inactive
11,C[C@H](CO)N1C[C@H](C)[C@H](CN(C)Cc2cccc(C(F)(F)F)c2)Oc2ncc(C#Cc3ccccc3)cc2C1=O,inactive
